Test results from PubChem BioAssay AID651671 (Sanford-Burnham Center for Chemical Genomics, 2012).
This is one part of the list. Unmarked numbers belong to inactive results. Activity calls are given as the source filed them.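 The calls were made as follows: active = activation of at least 7% in one or more replicates; inactive = the rest.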

assay: alpha-DG glycosylation enhancers, retest, confirmation, single concentration, Pro5-aDG cells (AID 651671); conditions: IIH6 AlphaLISA, active compounds read high, screened at 10 µM (by protocol), scaled to LARGE-overexpressing B10 cells as 100%;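 also: cells exposed to compound for two days before detection; 0% = DMSO-treated Pro5 cells and 100% = DMSO-treated B10-LARGE cells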

SMILES | activation
O=C(c1ccc(N2CCCC2=O)cc1)N1CCN(c2ccc(C(F)(F)F)cc2[N+](=O)[O-])CC1 | 1.5%
Nc1scc[n+]1Cc1cccc2cccnc12 | -0.533%
CCn1cc(CN2CCC(C(=O)Nc3cccc(-c4cccc(Cl)c4)c3)CC2)c(C)n1 | 9.24% (active)
CC(C)OC(=O)CN1C(=O)C(=O)c2ccccc21 | 8.05% (active)
CC(C)c1cc(Cn2c3ccccc3c(=O)n2C(C)Cn2cc(C3CC3)nn2)on1 (configuration not stated) | 0.475%
COc1ccccc1C1SCCN1C(=O)c1ccc([N+](=O)[O-])cc1 (configuration not stated) | -0.592%
COc1ccccc1N1CCN(C(=O)c2cc(-c3ccc(Br)cc3)on2)CC1 | -0.683%
CN(Cc1ccccc1)CC(O)COc1ccc(CNCc2cc3ccccc3s2)cc1 (configuration not stated) | 0.15%
Cc1cccc(CN2CCC(CNC(=O)Nc3ccc(F)c(Cl)c3)CC2)c1 | 11% (active)
COc1cc(CNCCN(C)C)ccc1OCc1c(F)cccc1Cl | 6.71% (active)
CCCn1c(=N)n(CC(=O)c2ccc(Cl)c(Cl)c2)c2ccccc21 | 11% (active)
CCOc1ccc(OCC(=O)Nc2c3c(nn2C(C)(C)C)CS(=O)(=O)C3)cc1 | 0.637%
O=C(NC(c1ccc(-c2ccccc2)cc1)c1cnccn1)C1CCN(CCOc2ccc(Cl)cc2Cl)CC1 (configuration not stated) | 3.11%
CC(C)C(=O)NCC(c1cccs1)S(=O)(=O)c1ccc(F)cc1 (configuration not stated) | 0.3%
O=c1ccc2cc(S(=O)(=O)N3CCN(c4ccccc4)CC3)ccc2o1 | -0.742%
Cc1cc(C)c2[nH]c(=O)c(CN(Cc3ccccc3)C(=S)NCCCN(C)C)cc2c1 | 1.74%
COc1ccc(NC(=O)CSc2nnc(-c3ccccc3F)n2C2CC2)cc1S(N)(=O)=O | -0.758%
CC(=O)Oc1cccc(N2C(=O)C3CC=C(Cl)CC3C2=O)c1 (configuration not stated) | 0.562%
COc1cccc(C(=O)Nc2nnc(S(=O)(=O)N3CCCCC3)s2)c1 | -0.562%
OC[C@@H]1CN(Cc2ccc(-c3ccccc3)cc2)C[C@H](n2cnc3c(NC4CCCC4)ncnc32)O1 | 4.21%
Cc1ccc(NC(=O)c2ccc(Oc3ncccn3)cc2)cc1 | -0.983%
CN(C)CCCNC(=O)/C=C/c1ccc(OCc2c(F)cccc2Cl)cc1 | 8.53% (active)
CCOC(=O)C1(CCOC)CCN(Cc2cc3ccccc3s2)CC1 | -0.438%
CCc1ccccc1S(=O)(=O)Cc1ccc(C(=O)NCCc2ccccc2)o1 | -0.875%
CN1CCN(S(=O)(=O)c2cccc(C(=O)Nc3sccc3C#N)c2)CC1 | 42% (active)
CCOc1ccccc1Nc1nnc(SCC(=O)NCC2CCCO2)s1 (configuration not stated) | 0.625%
Cc1ccc(NC(=O)CN(C)CC(=O)Nc2cccc(F)c2)cc1[N+](=O)[O-] | 1.48%
